Screening data from PubChem BioAssay.
Shown are actives, neighbours in structure and some others; about 2.4% of the full set was active somewhere.
D2 ag-1 = human D2 receptor agonism in beta-arrestin assay; DiscoveRx PathHunter D2 beta-arrestin, luminescence, 90 min; 100% = 57 uM dopamine signal; activation, % (concentration not given with the values); 360,000 tested, 0.084% active; AID 624465; in the data active means activation above about 40%; inconclusive means between about 15% and that limit
Target sequence (P14416 whole entry, looked up): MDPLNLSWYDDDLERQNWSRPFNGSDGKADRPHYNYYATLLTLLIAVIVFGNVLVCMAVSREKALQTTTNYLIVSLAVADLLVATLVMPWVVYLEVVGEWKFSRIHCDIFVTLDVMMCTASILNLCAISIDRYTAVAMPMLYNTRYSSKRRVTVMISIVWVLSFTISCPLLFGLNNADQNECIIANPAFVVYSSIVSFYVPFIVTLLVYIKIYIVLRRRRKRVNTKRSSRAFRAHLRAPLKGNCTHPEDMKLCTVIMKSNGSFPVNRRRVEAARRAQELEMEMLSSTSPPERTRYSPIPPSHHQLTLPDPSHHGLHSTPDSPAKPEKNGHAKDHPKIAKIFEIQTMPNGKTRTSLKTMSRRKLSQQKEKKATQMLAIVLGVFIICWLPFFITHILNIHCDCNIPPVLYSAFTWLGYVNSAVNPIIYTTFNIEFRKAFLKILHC
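Agonist mode: compounds alone added to overnight-plated D2 PathHunter cells for 90 min at 37 C, with 57 uM final dopamine (EC100) defining full response. Beta-arrestin recruitment detected by chemiluminescent reagent, read after 1 h at ambient temperature.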
D2 PAM-1 = positive allosteric modulators of human D2 dopamine receptor; DiscoveRx D2 beta-arrestin cells, luminescence, 90 min; 100% = 57 uM dopamine signal; potentiation, % (no concentration beside the values); 360,000 tested, 0.23% active; AID 624464; in the data active means potentiation above about 50%; inconclusive means mostly about 30% to 49%
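D2 cells co-treated with compound plus 50 nM dopamine (EC20) for 90 min at 37 deg C to detect potentiation. Beta-arrestin recruitment was read as enzyme-fragment luminescence after 1 h at ambient temperature. Full response was set by 57 uM dopamine.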
D2 ag-2 = activates the human D2 dopamine receptor; P14416; AID 485358; HEK293 T-REx D2 cells, calcium flux agonist mode; 340,000 tested, 0.53% active; activation, % at 2 µM;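 active means activation over 3 SD above normal in the single-dose calcium agonist read, cut at about 30% in these data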; further: 0% is about no effect
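Agonism scored from kinetic calcium signal (1 read/sec, 180 s) following compound pin transfer, after a 10 s baseline. Cells: HEK293 Trex line expressing inducible D2 receptor coupled to calcium, dye-loaded after overnight culture at 30 C.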
D2 PAM-2 = positive allosteric modulators of human D2 dopamine receptor | 340,000 tested, 0.34% active | potentiation, % at 10 µM | HEK293 T-REx D2, calcium flux, EC20 dopamine potentiation | AID 485347;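 active means potentiation over 3 SD above the plate norm, cut at about 30% in these data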; further: 0% is about no effect
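Potentiation of an EC20 dopamine calcium response measured kinetically over 180 s, after a preceding 180 s compound-only read flagging agonists. Cells: inducible Hek293 Trex D2 line, 4000/well, cultured overnight at 30 C before dye loading.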
D2 antagonist = D2 dopamine receptor (human) antagonism; P14416; HEK293 TREx D2 cells, calcium flux, dopamine EC80; inhibition, % at 10 µM; 340,000 tested, 2% active; in the data active means inhibition above about 30%; inactive means below that, where a call was filed; further: 0% is about no effect
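In this primary screen, negative modulation is detected by tracking calcium flux after an EC80 dopamine challenge in inducible HEK293 T-REx D2 cells preexposed to test compound for 180 s.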
Starred values were filed as active, the others as inactive; ? = inconclusive; · = no result shown.

SMILES	D2 ag-1	D2 PAM-1	D2 ag-2	D2 PAM-2	D2 antagonist
CCn1c(SC(C)C(=O)NCC2CCCO2)nc2ccccc21 (configuration not stated)	-1	-16	-2	-5	31*
Cn1cccc1-c1cc(C(=O)N/N=C/c2ccccc2Cl)[nH]n1	1	-28	0	-25	88*
Cc1ccc(OCC(=O)c2c(N)n(C)c(=O)n(C)c2=O)c([N+](=O)[O-])n1	-2	-2	0	-2	33*
O=C(NC(=S)Nc1ccc(S(=O)(=O)N2CCCCC2)cc1)c1ccccc1	-6	-11	-1	3	15
COc1ccc(Cc2nc(-c3ccccn3)no2)cc1	-2	-1	1	5	34*
CC1Oc2ccccc2C=C1/C=C1/SC(N2CCOCC2)=NC1=O (configuration not stated)	-1	-1	0	36*	-8
COc1cc2c(cc1OC)C1C/C(=N\O)C(CC(C)C)CN1CC2 (configuration not stated)	-1	-41	5	-20	60*
CCOC(=O)CC(NCc1ccc(OC)c(OCC)c1)c1ccc(C)cc1 (configuration not stated)	0	-13	0	-20	61*
Cc1ccc(-c2nn(-c3ccccc3)cc2C(=O)N2CCOCC2)cc1C	-4	-11	0	-3	9
O=C(NC1CCCC1)c1ccccc1-c1ccccc1	-4	-7	0	-1	-15
COc1cc2cc(CNc3ccc(C)cc3)c(=O)n(CC(=O)Nc3ccc(C(C)C)cc3)c2cc1OC	·	·	0	8	·
COc1cc(NC(=O)C2CCC(=O)N2S(=O)(=O)c2ccc(C)cc2)cc(OC)c1 (configuration not stated)	3	-10	0	-13	5
CCOC(=O)c1ccc(NC(=O)C2(S(=O)(=O)c3ccc(Cl)cc3)CC2)cc1	·	·	0	-9	·
CCc1ccc(N(C(=O)c2ccco2)C(C(=O)NC2CCCC2)c2ccncc2)cc1 (configuration not stated)	3	0	-2	·	4
O=S(=O)(Cc1ccccc1Cl)c1ncn[nH]1	1	-2	1	-1	14
O=C(Nc1ccccc1Cl)c1cc(C2CCCN(C(=O)CCCc3ccccc3)C2)on1 (configuration not stated)	-5	-3	·	·	·
COC(=O)c1sc2nc3c(cc2c1N)C(=O)CC(C)(C)C3	-2	-28	0	2	16
CCN1C(=O)c2ccccc2Sc2ccc(C(=O)NCCCN(CC(C)C)CC(C)C)cc21	-2	-11	1	-11	42*
CCCn1c(SCC(=O)Nc2nnc(CC)s2)nnc1-c1ccco1	-1	29	0	38*	7
c1ccc(-c2ccccc2OCCCN2CCCCC2)cc1	-1	-31	0	-30	43*
OC(CN1CCOCC1)CN1CCOCC1	-2	-9	1	11	12
CC(C)Cn1c(SCc2nc3ccccc3c(=O)[nH]2)nc2ccccc2c1=O	-3	4	0	36*	-5
COc1cc(-c2nc(C(=O)NC3CCCCC3)cc3c2[nH]c2ccccc23)cc(OC)c1OC	10	-13	0	24	-25
Cc1cc(CN2CCC(n3nccc3NC(=O)c3ccccc3Cl)CC2)cc(C)c1O	-3	-20	1	-19	55*
O=C(NCc1ccccc1)C(c1ccccc1)N(Cc1cccs1)C(=O)c1cnccn1 (configuration not stated)	-2	-6	1	2	1
SMILES	D2 ag-1	D2 PAM-1	D2 ag-2	D2 PAM-2	D2 antagonist
OCCN1CCN(C(=S)c2ccc(Br)cc2)CC1	-3	-11	0	-7	55*
COc1ccc(-c2noc(-c3ccco3)n2)cc1OC	0	6	1	36*	-6
COc1ccc(NC(=O)CSc2nc(O)cc(=O)n2-c2ccc(OC)cc2)cc1	5	6	0	40*	7
O=C(Oc1ccccc1/C=C\C(=O)c1cc2ccccc2o1)c1ccccc1	0	-4	1	-17	4
COc1cccc(-c2nc(NC(C)C)c3ccccc3n2)c1O	0	12	12	10	32*
Cc1oncc1C(=O)Nc1ccc(C(F)(F)F)cc1	13	-2	-2	4	36*
CCOc1ccc(N2CC(C(=O)NCCN3C(=O)S/C(=C\c4ccc(OC)cc4)C3=O)CC2=O)cc1 (configuration not stated)	-1	-18	5	13	2
O=S(Cc1ccccc1)c1ccccc1 (configuration not stated)	0	-10	·	·	·
Cc1cc(C)c(OCC(=O)N(Cc2ccccc2)C2CCS(=O)(=O)C2)c(C)c1 (configuration not stated)	3	-5	0	44*	6
C=CCOc1ccc(/C=C/C(=O)OCC(=O)NC2CCCCCCC2)cc1	-3	-6	1	-16	43*
O=c1[nH]c(NCCCO)nc2c1C1(CCCC1)Cc1ccccc1-2	1	-19	1	-11	17
Cn1cccc1-c1cc(C(=O)N/N=C/c2ccc([N+](=O)[O-])cc2)[nH]n1	-5	-4	0	-6	10
O=C(NCCOc1ccccc1F)c1cccc(S(=O)(=O)N2CCN(c3ccccc3)CC2)c1	3	29	2	5	35*
COc1cc(C(=O)O)nc2ccc([N+](=O)[O-])cc12	4	-1	2	2	38*
CCOc1ccc(/C=C2\CCC(C3CCCC3)C2=O)cc1 (configuration not stated)	2	0	-1	-3	37*
CN1CCCN(C(c2ccccc2)c2ccc(Cl)cc2)CC1 (configuration not stated)	-2	-36	2	-30	82*
Clc1ccc(CN(Cc2ccc(Cl)cc2)c2nn[nH]n2)cc1	-1	2	0	4	-10
Cc1ccc(S(=O)(=O)Nc2cccc3cccnc23)cc1	-6	-33	-1	-11	-16
CCOc1ccccc1C(O)C1=CC(=O)c2ccccc2C1=O (configuration not stated)	1	58*	·	·	·
O=S(=O)(c1ccsc1)N1CC=C(c2ccccc2)CC1	10	-5	36*	-12	35*
COc1cccc(C(=O)NC2CC3CCCC(C2)N3Cc2ccc(F)cc2)c1 (configuration not stated)	-1	-22	·	·	·
Cc1c(NS(=O)(=O)c2ccccc2)cc(Cl)c(O)c1C	?	62*	3	·	-6
